PubChem BioAssay (NCATS)
Records with an inconclusive call do not appear. A call without a number means that no potency is given here. Activity calls are given as the source filed them. Unless noted, the call rests on the fitted dose curve; in most records, active means well fitted curve in the direction sought with a large enough effect; inconclusive means small, poorly fitted or top-dose-only effect, or another doubt; inactive means no such curve, though single readings can be large; an effect the other way counts as inactive or inconclusive.

How the values were obtained:
[1] = target: Catechol O-methyltransferase (Homo sapiens) (UniProt P21964); assay: Confirmatory Screen for Target Class Profiling of Small Molecule Inhibitors of Methyltransferases (AID 1745852; calls by dose curve); details: MTase-Glo luminescence, SAH detection, recombinant enzyme; measured here: COMT max response; stronger effect = lower value
[2] = target: Guanidinoacetate N-methyltransferase (Homo sapiens) (UniProt Q14353); assay: as above; details: MTase-Glo luminescence, SAH detection, recombinant enzyme; activity change, negative = inhibition: at 57.3 µM (top of the series) unless noted; series mostly up to 57.3 µM
[3] = target: Nicotinamide N-methyltransferase (Homo sapiens) (UniProt P40261); assay: as above; details: MTase-Glo luminescence, SAH detection, recombinant enzyme; measured here: NNMT max response; stronger effect = lower value
[4] = target: Phenylethanolamine N-methyltransferase (Homo sapiens) (UniProt P11086); assay: as above; details: MTase-Glo luminescence, SAH detection, recombinant enzyme; measured here: PNMT max response; stronger effect = lower value
[5] = NCATS anti-infectives library activity on HEK293 viability as a counter-qHTS vs the C. elegans viability qHTS (AID 1745854); details: HEK293 viability counter-screen; series mostly up to 41.8 µM; further: potency means the concentration at half of the fitted maximal effect
Summary of the method: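 Cytotoxicity counter-screen to a worm viability qHTS: CellTiter-Glo luminescence read 10 min after reagent addition. Compounds (final up to 41.7 uM, a 1:5 dilution series) incubated 24 hr at 37C with 1,500 HEK293 cells per well; digitonin control.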

[6] = target: Glutathione peroxidase 1 (Homo sapiens) (UniProt P07203); assay: Primary qHTS Assay for Inhibitors of Recombinant Selenoprotein Glutathione Peroxidase 1 (GPX1) (AID 1845191); details: recombinant GPX1, GR-coupled NADPH fluorescence, 15 min; series mostly up to 48.8 µM; further: nearly all actives have a fitted effect of over 65% in size
Summary of the method: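 GR-coupled readout: NADPH consumption tracked by fluorescence, ex 340/em 450 nm, at t=0 and after 15 min at RT. Final mix 10 nM GPX1, 1 mM GSH, 0.5 mM CHP, 0.5 mM NADPH, 100 nM GR, 0.01% BSA, following 30 min enzyme–compound preincubation.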

[7] = NCATS anti-infectives library activity on the primary C. elegans qHTS viability assay (AID 1745855; calls by dose curve; further: potency means the concentration at half of the fitted maximal effect); details: C. elegans worm area imaging, day 7; series mostly up to 41.8 µM
Summary of the method: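 GFP read-out by 488 nm laser cytometry at day 0, 3 and 7, gated on object perimeter, area and peak intensity, scored viability of PE254-GFP-FLuc worms exposed to compound in S medium with bacterial capsules at 21 °C.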

[8] = target: Phospholipid hydroperoxide glutathione peroxidase GPX4 (Homo sapiens) (UniProt P36969); assay: Primary qHTS Assay for Inhibitors of Recombinant Selenoprotein Glutathione Peroxidase 4 (GPX4) (AID 1845192); details: recombinant GPX4, GR-coupled NADPH fluorescence, 15 min; series mostly up to 50 µM; further: nearly all actives have a fitted effect of over 65% in size; further: potency means the concentration at half of the fitted maximal effect
Summary of the method: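 Steps: GPX4 plus compound, 30 min RT; add GR/GSH/NADPH master mix; start with cumene hydroperoxide; read 340/450 nm fluorescence at 0 and 15 min. Finals were 200 nM GPX4, 1 mM GSH, 0.5 mM CHP, 0.5 mM NADPH, 100 nM GR.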

Phenylethanolamine N-methyltransferase (Homo sapiens), sequence (P11086 whole entry, looked up): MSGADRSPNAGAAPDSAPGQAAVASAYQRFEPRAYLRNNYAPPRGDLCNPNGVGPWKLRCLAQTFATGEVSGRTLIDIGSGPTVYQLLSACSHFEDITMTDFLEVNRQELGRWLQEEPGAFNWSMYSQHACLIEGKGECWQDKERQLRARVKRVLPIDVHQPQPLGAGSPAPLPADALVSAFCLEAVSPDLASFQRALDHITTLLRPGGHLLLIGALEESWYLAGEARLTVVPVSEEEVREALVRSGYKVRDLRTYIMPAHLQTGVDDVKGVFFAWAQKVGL
Nicotinamide N-methyltransferase (Homo sapiens), sequence (P40261 whole entry, looked up): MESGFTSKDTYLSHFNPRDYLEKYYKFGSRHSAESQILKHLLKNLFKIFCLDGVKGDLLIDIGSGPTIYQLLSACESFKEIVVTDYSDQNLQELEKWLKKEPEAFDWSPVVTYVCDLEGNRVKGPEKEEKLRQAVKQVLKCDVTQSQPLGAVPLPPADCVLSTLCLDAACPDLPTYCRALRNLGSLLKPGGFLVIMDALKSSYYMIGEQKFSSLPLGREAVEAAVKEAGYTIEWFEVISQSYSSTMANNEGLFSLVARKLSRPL
Catechol O-methyltransferase (Homo sapiens), sequence (P21964 whole entry, looked up): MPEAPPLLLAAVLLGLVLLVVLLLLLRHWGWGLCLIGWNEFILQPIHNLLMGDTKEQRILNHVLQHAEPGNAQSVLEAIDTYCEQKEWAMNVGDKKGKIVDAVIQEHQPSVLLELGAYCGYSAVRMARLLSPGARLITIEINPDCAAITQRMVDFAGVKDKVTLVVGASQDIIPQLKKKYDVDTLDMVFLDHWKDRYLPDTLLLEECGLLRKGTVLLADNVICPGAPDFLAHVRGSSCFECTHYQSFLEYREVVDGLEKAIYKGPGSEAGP
Glutathione peroxidase 1 (Homo sapiens), sequence (P07203 whole entry, looked up): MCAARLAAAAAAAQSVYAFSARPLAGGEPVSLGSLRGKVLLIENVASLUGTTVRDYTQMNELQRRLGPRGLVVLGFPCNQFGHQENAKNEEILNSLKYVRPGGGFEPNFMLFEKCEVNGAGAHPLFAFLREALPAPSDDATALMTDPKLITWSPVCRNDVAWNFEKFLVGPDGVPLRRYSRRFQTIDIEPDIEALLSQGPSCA
Phospholipid hydroperoxide glutathione peroxidase GPX4 (Homo sapiens), sequence (P36969 whole entry, looked up): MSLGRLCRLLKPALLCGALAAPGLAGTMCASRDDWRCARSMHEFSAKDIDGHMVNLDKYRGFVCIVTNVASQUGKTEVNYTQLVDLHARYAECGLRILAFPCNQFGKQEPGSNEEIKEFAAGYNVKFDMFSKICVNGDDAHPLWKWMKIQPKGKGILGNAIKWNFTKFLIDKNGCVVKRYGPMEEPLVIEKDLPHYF

CC1CCN(CCCNC(=O)CCc2nnc3n(Cc4ccc(F)cc4)c(=O)c4ccccc4n23)CC1
activity [1]: -10.3%
activity change, negative = inhibition [2]: -2.12%
activity [3]: -14.9%
activity [4]: -5.49%

COc1cc(O)c(CC=C(C)C)c2c1C(=O)CC(c1ccc(O)cc1)O2 (stereo not given)
Potency [5]: inactive

Cn1c(=O)n(C)c2cc(S(=O)(=O)N3CCN(C4CCCCC4)CC3)c(Cl)cc21
activity [1]: -1.77%
activity change, negative = inhibition [2]: 2.61%
activity [3]: -10.5%
activity [4]: -13.7%

O=C(O)[C@H]1O[C@@H](Oc2cc3oc(-c4ccc(O)cc4)cc(=O)c3c(O)c2O)[C@H](O)[C@@H](O)[C@@H]1O
Potency [5]: inactive

COc1cccc(-c2ccccc2NC(=O)C2CCN(CC=C(C)C)CC2)c1
activity [1]: 0.831%
activity change, negative = inhibition [2]: 3.69%
activity [3]: -3.23%
activity [4]: -3%

COc1ccc2cc(CNc3ccc(C)cc3)c(=O)n(CC(=O)Nc3cccc(C(F)(F)F)c3)c2c1
activity [1]: -6.71%
activity change, negative = inhibition [2]: -9.44%
activity [3]: -13.5%
activity [4]: -7.35%
Potency [6]: inactive

C=C(C)[C@@H]1CC[C@]2(C(=O)O)CC[C@]3(C)[C@H](CC[C@@H]4[C@@]5(C)CC[C@H](OC(=O)CC(C)(C)C(=O)O)C(C)(C)[C@@H]5CC[C@]43C)[C@@H]12
Potency [5]: inactive

FC(F)(F)c1cccc(-c2nccn3c(C4CN(Cc5ccc6cn[nH]c6c5)C4)ncc23)c1
activity [1]: 0.457%
activity change, negative = inhibition [2]: 4.1%
activity [3]: -12.8%
activity [4]: -2.02%

COc1ccc2cc1Oc1ccc(cc1)C[C@H]1c3cc(c(OC)cc3CCN1C)Oc1c(O)c(OC)cc3c1[C@H](C2)N(C)CC3
Potency [5]: inactive

COc1ccc(S(=O)(=O)NC[C@H]2Cn3c(-c4ccc(Cl)cc4)cnc3CO2)cc1
activity [1]: -8.66%
activity change, negative = inhibition [2]: -2.1% [at 85.7 µM]
activity [3]: -23.7%
activity [4]: -17.1%

NC1=N[C@@](c2cccc(-c3cncnc3)c2)(c2ccnc(C(F)F)c2)c2cccc(F)c21
Potency [5]: inactive

CC(C)(C)c1cc(C(=O)/C(C#N)=N/Nc2cccc(Cl)c2)no1
Potency [5]: inactive
Potency [7]: 14.5 µM (active)

O=C(O)[C@H]1O[C@@H](Oc2cc3oc(-c4ccccc4)cc(=O)c3c(O)c2O)[C@H](O)[C@@H](O)[C@@H]1O
Potency [5]: inactive

C=CC(=O)N1C/C(=C\c2ccc([N+](=O)[O-])cc2)C(=O)/C(=C/c2ccc([N+](=O)[O-])cc2)C1
Potency [5]: 1.41 µM (active)

CCOC(=O)NCCCC(=O)NCCc1ccccc1
Potency [5]: inactive
Potency [7]: inactive

CC(C)CN(C[C@@H](O)[C@H](Cc1ccccc1)NC(=O)[C@@H](NC(=O)CNCc1cccc(F)c1)C(C)(C)C)S(=O)(=O)c1cccc(N)c1
Potency [5]: inactive
Potency [7]: inactive

CC1(C)CC[C@]2(C(=O)O)CC[C@]3(C)C(=CC[C@@H]4[C@@]5(C)CC[C@H](O)C(C)(C)[C@@H]5CC[C@]43C)[C@@H]2C1
Potency [5]: inactive
Potency [7]: inactive
Potency [6]: inactive

O=c1cc(-c2ccc(O)c(-c3c(O)cc(O)c4c(=O)cc(-c5ccc(O)cc5)oc34)c2)oc2cc(O)cc(O)c12
Potency [5]: inactive
Potency [7]: inactive

CC(=O)N[C@@H](CC(=O)O)C(=O)N[C@@H](CCC(=O)O)C(=O)N[C@H](C(=O)N[C@H](C=O)CC(=O)O)C(C)C
Potency [5]: inactive

CCCC[C@H](NC(=O)[C@@H]1[C@@H]2[C@H](CN1C(=O)[C@@H](NC(=O)NC1(CS(=O)(=O)C(C)(C)C)CCCCC1)C(C)(C)C)C2(C)C)C(=O)C(=O)NC1CC1
Potency [5]: inactive
Potency [7]: inactive

O=C(Cc1ccccc1)Nc1nnc(NC2CCN(c3nnc(NC(=O)Cc4ccccc4)s3)CC2)s1
Potency [5]: inactive

Cc1cnc(C(=O)N[C@H]2CCCCC/C=C\[C@@H]3C[C@@]3(C(=O)NS(=O)(=O)C3CC3)NC(=O)[C@@H]3C[C@@H](Oc4nc5ccccc5c5ccccc45)CN3C2=O)cn1
Potency [5]: inactive

CCCCc1ccc(O)cc1O
Potency [5]: inactive

C=C1CCC2C(C)(CO)C(O)CCC2(C)C1C/C=C1\C=COC1=O (stereo not given)
Potency [5]: inactive

Cn1c(=O)cc(N2CCC[C@@H](N)C2)n(Cc2ccccc2C#N)c1=O
Potency [5]: inactive
Potency [7]: inactive
Potency [6]: inactive

O=c1ccn2c(n1)O[C@H]1[C@H](O)[C@@H](CO)O[C@H]12
Potency [5]: inactive
Potency [7]: inactive

C=C[C@@H]1C[C@]1(NC(=O)[C@@H]1C[C@@H](Oc2ncc(OC)c3ccc(Cl)cc23)CN1C(=O)[C@@H](NC(=O)OC(C)(C)C)C(C)(C)C)C(=O)NS(=O)(=O)C1CC1
Potency [5]: inactive
Potency [7]: 20.5 µM (active)
Potency [6]: inactive

COc1cc2c(c(OC)c1OC)-c1c(cc(OC)c(OC)c1OC)CC(C)C(C)C2 (stereo not given)
Potency [5]: inactive

COc1cc(O)c2c(=O)cc(-c3ccc(O)cc3)oc2c1
Potency [5]: inactive

C[C@@]1(F)[C@H](O)[C@@H](CO)O[C@H]1n1ccc(=O)[nH]c1=O
Potency [5]: inactive
Potency [7]: inactive

O=C(O)[C@H]1C2CCC(CC2)[C@@H]1Nc1nc(-c2c[nH]c3ncc(F)cc23)ncc1F
Potency [5]: inactive
Potency [7]: inactive

COc1ccc(-c2oc3cc(O)cc(O)c3c(=O)c2O)cc1
Potency [5]: inactive

O=C(O)CCc1ccc(O)cc1
Potency [5]: inactive

C/C(=N\NC(=O)C(NC(=O)c1ccccc1)c1n[nH]c(=O)c2ccccc12)c1cccc(Br)c1 (stereo not given)
Potency [5]: inactive

[N-]=[N+]=NCc1cccc(/C(O)=C\C(=O)C(=O)O)c1
Potency [5]: inactive
Potency [7]: inactive

Cc1cccc(C)c1N(CC(=O)Nc1ccc(-c2ncon2)cc1)C(=O)C1CCS(=O)(=O)CC1
Potency [5]: inactive
Potency [7]: inactive

CC(C)[C@H](NC(=O)OCc1ccccc1)C(=O)N[C@@H](C)C(=O)N[C@@H](CC(=O)O)C(=O)CF
Potency [5]: inactive
Potency [7]: inactive

CC(=O)N[C@@H](CC(C)C)C(=O)N[C@@H](CC(C)C)C(=O)N[C@H](C=O)CCCN=C(N)N
Potency [5]: inactive
Potency [7]: inactive

CCCCCCCCCCCCCCCc1cccc(O)c1C(=O)O
Potency [5]: inactive
Potency [7]: inactive

COC(=O)[C@H](CCSC)NC(=O)c1ccc(NC[C@@H](N)CS)cc1-c1ccccc1
Potency [5]: inactive

CN(C)c1nc2c(Br)c(Br)c(Br)c(Br)c2n1CC(=O)O
Potency [5]: inactive

O=C(NO)c1cccc(C(=O)NCCc2ccccc2)c1
Potency [5]: inactive
Potency [7]: inactive

CC(=O)Nc1ccc(C)c(C(=O)N[C@H](C)c2cccc3ccccc23)c1
Potency [5]: inactive

CCNC(=O)c1cc2c(-c3cc(C(C)(C)O)ccc3Oc3c(C)cc(F)cc3C)cn(C)c(=O)c2[nH]1
Potency [5]: inactive

Cc1ccc(-c2ccc3c(c2)C=C(C(=O)Nc2ccc(C[N+](C)(C)C4CCOCC4)cc2)CCC3)cc1
Potency [5]: inactive

O=C(O)c1cc(-c2ccc(/C=C3\SC(=S)N(Cc4ccccc4)C3=O)o2)ccc1Cl
Potency [5]: inactive

Oc1ccc(OC2CCCCO2)cc1 (stereo not given)
Potency [5]: 14.1 µM (active)

C[C@H]1O[C@@H](O[C@H]2CC[C@@]3(C)C(CC[C@]4(C)[C@@H]3C=CC3=C5CC(C)(C)CC[C@]5(CO)[C@H](O)C[C@@]34C)[C@]2(C)CO)[C@H](O)[C@@H](O[C@@H]2O[C@H](CO)[C@@H](O)[C@H](O)[C@@H]2O)[C@H]1O (stereo not given in full)
Potency [5]: inactive
Potency [7]: inactive

O=C(NCc1c(F)cc(F)cc1F)c1cn2c(c(O)c1=O)C(=O)N1C3CCC(C3)OC1C2 (stereo not given)
Potency [5]: inactive

COC(=O)N[C@H](C(=O)N1CC2(CC2)C[C@H]1c1ncc(-c2ccc3c(c2)C(F)(F)c2cc(-c4ccc5nc([C@@H]6[C@H]7CC[C@H](C7)N6C(=O)[C@@H](NC(=O)OC)C(C)C)[nH]c5c4)ccc2-3)[nH]1)C(C)C
Potency [5]: inactive
Potency [6]: inactive
Potency [8]: 3.55 µM (active)

CC(C)C[C@H](NC(=O)CNC(=O)c1cc(Cl)ccc1Cl)B1OC(=O)C(CC(=O)O)(CC(=O)O)O1
Potency [7]: 1.63 µM (active)
Potency [6]: inactive
Potency [8]: inactive
